Test results as given in the supplement of paper PMC10646978.
± gives the standard deviation.

Key:
Details in all cases: modulator concentration 10 µM
[1] = tested on: RAW-Dual (murine macrophage reporter line); assay: NF-kB reporter (SEAP) activity fold change vs agonist alone; higher = enhanced NF-kB activity
Method in brief: (§1)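 Overnight stimulation with a PRR agonist followed pre-incubation for 1 hour at 37 °C with compound at 10 μM final. This was done in RAW-Dual murine macrophage reporter cells seeded at 50 000 per well in 384-well plates. NF-κB (SEAP, QUANTI-Blue absorbance at 620 nm) and IRF (Lucia luciferase, QUANTI-Luc luminescence) were read from the supernatant. Each reporter's fold change relative to the mean agonist-only control on the same plate was averaged over replicate plates.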

[2] = tested on: RAW-Dual (murine macrophage reporter line); assay: IRF reporter (Lucia luciferase) activity fold change vs agonist alone; higher = enhanced IRF activity
Method in brief: as §1

[3] = tested on: RAW-Dual (murine macrophage reporter line); assay: viability score (confluency relative to resting cells, overnight) (fraction); higher = more viable, active = viable (0.7 or more)
Method in brief: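 RAW-Dual macrophages in 384-well plates were exposed overnight to compound at 10 μM final. Confluency was imaged with IncuCyte, and two confluency masks were generated with IncuCyte software over all imaged wells. The viability score is confluency expressed relative to resting cells. Compounds were called viable if both masks exceeded 70% of resting cells.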

[4] = agonist: CpG ODN 1826 0.5 ug/mL

SMILES | NF-kB reporter [1, 4] | NF-kB reporter ([1]; agonist: LPS 0.1 ug/mL) | NF-kB reporter ([1]; agonist: MPLA […]) | IRF reporter ([2]; agonist: 3'3'-cGAMP 10 ug/mL) | IRF reporter ([2]; agonist: LPS 0.1 ug/mL) | IRF reporter ([2]; agonist: MPLA […]) | viability score [3]
CC(C)C(=O)Nc1ccc([N+](=O)[O-])c(C(F)(F)F)c1 | 1.42 ± 0.3 | 1.06 ± 0.077 | 1.25 ± 0.2 | 0.762 ± 0.04 | 0.97 ± 0.11 | 1.04 ± 0.12 | 0.968 (active)
Cc1ccccc1OCC(O)CO (configuration not stated) | 0.813 ± 0.22 | 1.08 ± 0.054 | 0.955 ± 0.07 | 0.93 ± 0.058 | 0.951 ± 0.13 | 1.02 ± 0.12 | 0.997 (active)
CC(C)n1cnc(S(=O)(=O)N2CCC(S(=O)(=O)c3nccn3C)CC2)c1 | 0.36 ± 0.028 | 0.842 ± 0.067 | 0.663 ± 0.048 | 0.935 ± 0.026 | 1.34 ± 0.14 | 1.14 ± 0.084 | 0.878 (active)
Cc1nn2c(=O)c(Cc3ccccc3)c(C)[nH]c2c1-c1ccccc1 | 0.777 ± 0.068 | 0.878 ± 0.082 | 1.06 ± 0.11 | 1.09 ± 0.057 | 1.26 ± 0.074 | 1.36 ± 0.11 | 1 (active)
O=C1OC(=O)C2C3CCC(O3)C12 (configuration not stated) | 1.66 ± 0.13 | 1.45 ± 0.15 | 2.06 ± 0.2 | 1.77 ± 0.076 | 1.65 ± 0.22 | 1.72 ± 0.38 | 0.94 (active)
O=C(c1cc2cc(F)ccc2s1)N1CCc2ncncc2C1 | 1.05 ± 0.099 | 1.03 ± 0.083 | 0.898 ± 0.063 | 0.927 ± 0.064 | 1.23 ± 0.14 | 1.12 ± 0.3 | 1.01 (active)
NS(=O)(=O)c1ccc(C(=O)O)cc1 | 0.892 ± 0.066 | 0.94 ± 0.096 | 1.06 ± 0.096 | 1.01 ± 0.054 | 1.01 ± 0.18 | 1 ± 0.31 | 0.994 (active)
Cc1ccccc1CC(CC(=O)O)C(=O)O (configuration not stated) | 1.1 ± 0.089 | 0.979 ± 0.12 | 0.93 ± 0.094 | 1.03 ± 0.048 | 1.21 ± 0.12 | 1.3 ± 0.19 | 1.03 (active)
O=C(Nc1nc2ccccc2n1CCN1CCOCC1)C1CCCCC1 | 1.03 ± 0.1 | 1 ± 0.088 | 0.933 ± 0.068 | 1.03 ± 0.039 | 1.55 ± 0.27 | 1.07 ± 0.12 | 1.02 (active)
COc1ccc(NC(=O)c2cn(-c3cc(N4CCSCC4)ncn3)cn2)cc1 | 1.04 ± 0.058 | 1.13 ± 0.091 | 0.939 ± 0.041 | 1.03 ± 0.069 | 1.13 ± 0.23 | 1.07 ± 0.33 | 0.997 (active)
NCCCC[C@H](N[C@@H](CCc1ccccc1)C(=O)O)C(=O)N1CCC[C@H]1C(=O)O | 1.01 ± 0.076 | 0.997 ± 0.097 | 0.97 ± 0.033 | 1.26 ± 0.25 | 0.999 ± 0.049 | 1.07 ± 0.17 | 0.996 (active)
Cc1cc(C)n(CC2CCN(Cc3ccc(Br)cc3)CC2)n1 | 0.933 ± 0.049 | 0.745 ± 0.063 | 0.74 ± 0.049 | 0.913 ± 0.05 | 1.19 ± 0.21 | 1.27 ± 0.39 | 0.626 (inactive)
COc1ccc(CCNC(=O)NCc2nnc3n2CCC(C(F)(F)F)C3)cc1 (configuration not stated) | 0.951 ± 0.067 | 1.02 ± 0.088 | 0.947 ± 0.072 | 1.05 ± 0.072 | 1.17 ± 0.07 | 1.12 ± 0.23 | 1.01 (active)
COc1cc2c(cc1OC)CN(CCc1ccc(NC(=O)c3cccc4c(=O)c5cccc(OC)c5[nH]c34)cc1)CC2 | 0.0904 ± 0.022 | 1.43 ± 0.075 | 1.2 ± 0.088 | 0.132 ± 0.0091 | 1.42 ± 0.26 | 1.6 ± 0.15 | 0.971 (active)
O=C(O)CCCN1CCC(O[C@@H](c2ccc(Cl)cc2)c2ccccn2)CC1.O=S(=O)(O)c1ccccc1 | 1.37 ± 0.19 | 1.24 ± 0.3 | 0.988 ± 0.059 | 0.995 ± 0.046 | 1.18 ± 0.26 | 1.09 ± 0.1 | 0.985 (active)
O=C(NCCN1CCN(c2ccc(F)cc2)CC1)c1ccno1 | 1.04 ± 0.1 | 0.965 ± 0.077 | 0.991 ± 0.026 | 0.982 ± 0.059 | 0.968 ± 0.072 | 0.929 ± 0.14 | 0.999 (active)
CNCCCC12CCC(c3ccccc31)c1ccccc12.Cl | 0.507 ± 0.083 | 1.1 ± 0.24 | 1.32 ± 0.074 | 0.542 ± 0.038 | 1.36 ± 0.34 | 2.48 ± 0.34 | 0.29 (inactive)
Cc1cc(C(O)CCNC(=O)Nc2ccc(Cl)c(Cl)c2)c(C)o1 (configuration not stated) | 0.577 ± 0.033 | 0.87 ± 0.075 | 0.791 ± 0.072 | 0.835 ± 0.038 | 0.974 ± 0.22 | 0.863 ± 0.31 | 0.975 (active)

SMILES | NF-kB reporter [1, 4] | NF-kB reporter ([1]; agonist: LPS 0.1 ug/mL) | NF-kB reporter ([1]; agonist: MPLA […]) | IRF reporter ([2]; agonist: 3'3'-cGAMP 10 ug/mL) | IRF reporter ([2]; agonist: LPS 0.1 ug/mL) | IRF reporter ([2]; agonist: MPLA […]) | viability score [3]
c1ccc(-c2cc3c4cccn4ccn3c2)cc1 | 1.03 ± 0.1 | 0.87 ± 0.068 | 0.848 ± 0.085 | 0.31 ± 0.029 | 1.29 ± 0.21 | 1.32 ± 0.39 | 1.04 (active)
CN1C(CC(=O)c2ccccc2)CCCC1CC(O)c1ccccc1.Cl (configuration not stated) | 0.601 ± 0.16 | 1.01 ± 0.097 | 0.964 ± 0.083 | 0.815 ± 0.041 | 0.996 ± 0.21 | 1.03 ± 0.15 | 0.988 (active)
CC(C)NCC(O)COc1ccc(CCOCC2CC2)cc1.Cl (configuration not stated) | 0.952 ± 0.13 | 1.2 ± 0.25 | 0.968 ± 0.068 | 0.907 ± 0.032 | 1.57 ± 0.17 | 1.31 ± 0.1 | 0.981 (active)
O=C(C(c1ccccc1)c1ccccc1)N1CCC(n2nccn2)CC1 | 1 ± 0.054 | 1.09 ± 0.13 | 0.904 ± 0.063 | 0.989 ± 0.053 | 1.25 ± 0.078 | 1.16 ± 0.12 | 0.999 (active)
S=C(NC12CC3CC(CC(C3)C1)C2)N1CCOCC1 | 1.14 ± 0.11 | 1.06 ± 0.074 | 1.07 ± 0.039 | 1.01 ± 0.13 | 1.07 ± 0.1 | 1.15 ± 0.12 | 1 (active)
Cc1cccc(OCCn2cc(C=Nn3cnnc3)c3ccccc32)c1 | 1.4 ± 0.11 | 1.12 ± 0.095 | 1.31 ± 0.13 | 0.992 ± 0.059 | 1.23 ± 0.11 | 1.5 ± 0.24 | 0.975 (active)
COc1ccc(S(=O)(=O)N(CC(=O)Nc2ccccc2Br)c2ccc(C)cc2)cc1OC | 0.735 ± 0.067 | 0.773 ± 0.076 | 0.864 ± 0.041 | 0.858 ± 0.086 | 1.04 ± 0.11 | 1.1 ± 0.17 | 1 (active)
CCC1OC(=O)C(C)C(OC2CC(C)(OC)C(O)C(C)O2)C(C)C(OC2OC(C)CC(N(C)C)C2O)C(C)(O)CC(C)CN(C)C(C)C(O)C1(C)O (configuration not stated) | 0.593 ± 0.046 | 1.1 ± 0.07 | 1.19 ± 0.029 | 0.727 ± 0.058 | 0.948 ± 0.11 | 0.952 ± 0.088 | 0.998 (active)
CC1(C)OC[C@@H](COC(=O)CCc2ccc(OC[C@@H](O)CNCCNC(=O)N3CCOCC3)cc2)O1.Cl | 1.05 ± 0.079 | 0.966 ± 0.072 | 0.987 ± 0.023 | 0.985 ± 0.098 | 0.97 ± 0.11 | 0.832 ± 0.2 | 1 (active)
COc1cc(/C=C/C(=O)/C=C(O)/C=C/c2ccc(O)c(OC)c2)ccc1O | 0.662 ± 0.16 | 1.14 ± 0.32 | 2.02 ± 0.15 | 0.0871 ± 0.0028 | 0.279 ± 0.091 | 0.517 ± 0.041 | 0.272 (inactive)
NC(=O)Cn1c(COc2ccccc2Cl)nc2ccccc21 | 1.35 ± 0.32 | 1.03 ± 0.051 | 0.96 ± 0.07 | 1.01 ± 0.034 | 1.26 ± 0.16 | 1.27 ± 0.21 | 0.994 (active)
O=S1(=O)Nc2c(ccc3cccnc23)-c2ccccc21 | 0.603 ± 0.086 | 1.38 ± 0.1 | 2.34 ± 0.22 | 15 ± 0.57 | 0.755 ± 0.23 | 0.29 ± 0.079 | 0.671 (inactive)
c1ccc(C2=Nc3ccccc3N=C(c3ccccc3)c3ccccc32)cc1 | 0.676 ± 0.039 | 1.18 ± 0.13 | 1.08 ± 0.066 | 0.914 ± 0.036 | 1.2 ± 0.1 | 1.01 ± 0.096 | 0.979 (active)
CCS(=O)(=O)N1N=C(c2ccc(NS(C)(=O)=O)cc2)CC1c1ccccc1 (configuration not stated) | 0.947 ± 0.073 | 0.998 ± 0.078 | 1.12 ± 0.12 | 0.963 ± 0.034 | 1.29 ± 0.15 | 1.4 ± 0.23 | 1.02 (active)
O=C(NC1CCN(c2ccc(C(F)(F)F)cn2)C1)c1nc2ccccc2s1 (configuration not stated) | 1.09 ± 0.056 | 1.05 ± 0.088 | 0.909 ± 0.081 | 0.953 ± 0.049 | 1.27 ± 0.076 | 1.11 ± 0.28 | 0.983 (active)
Cc1cc(OCC(=O)NC2CC(C)(C)NC(C)(C)C2)ccc1Br | 0.843 ± 0.1 | 1.03 ± 0.079 | 1.05 ± 0.043 | 0.952 ± 0.041 | 1.1 ± 0.079 | 1.55 ± 0.19 | 0.976 (active)
O=C(O)CCn1c2c(c3ccccc31)C[C@H](NS(=O)(=O)c1ccc(F)cc1)CC2 | 1.13 ± 0.27 | 0.94 ± 0.061 | 0.947 ± 0.06 | 0.879 ± 0.072 | 1.2 ± 0.29 | 1.1 ± 0.12 | 1 (active)
O=C(NCC1(O)CCc2ccccc2C1)c1cccc(C(F)(F)F)c1 (configuration not stated) | 0.848 ± 0.041 | 0.939 ± 0.1 | 0.957 ± 0.054 | 0.989 ± 0.045 | 1.09 ± 0.26 | 1.12 ± 0.43 | 0.994 (active)
